In PubChem BioAssay (EPA / NIEHS):
Records with an inconclusive call do not appear. Activity calls are given as the source filed them. The calls were made as follows, unless noted: active = hit-call score of the fitted dose curve at least 0.9, where 1 is the maximum; inconclusive = response in the unintended direction; inactive = score below 0.9.

How the values were obtained:
[1] = Tanguay_ZF_120hpf_AXIS_legacy: (Legacy) Oregon State University Tanguay Lab 120 Hour Post-fertilization zebrafish Assay for Body Axis Malformation (AID 2283635);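 as to AC50: potency for an increased fraction of larvae scored with body axis malformation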
Method in brief: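 Embryos: 5D wild-type, pronase-dechorionated 4 hpf; static exposure 6–120 hpf, 28C, sealed, dark, 1 embryo/well, 0.64% DMSO. 120 hpf axis malformation scored present/absent; dead embryos excluded. Analysed as gain of signal vs DMSO.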

[2] = Tanguay_ZF_120hpf_EYE_legacy: (Legacy) Oregon State University Tanguay Lab 120 Hour Post-fertilization zebrafish Assay for Eye Malformation (AID 2283636);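 also: binary presence or absence of eye malformation scored by brightfield in 120 hpf larvae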
Method in brief: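 Dechorionated wild-type Tropical 5D zebrafish embryos were exposed statically from 6 hpf, one per well, to 120 hpf at 28C in sealed, foil-covered plates with 0.64% DMSO. Eye malformation was scored present/absent by brightfield microscopy against DMSO controls.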

[3] = Tanguay_ZF_120hpf_JAW_legacy: (Legacy) Oregon State University Tanguay Lab 120 Hour Post-fertilization zebrafish Assay for Jaw Malformation (AID 2283638)
Method in brief: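 Binary jaw-malformation calls at 120 hpf by brightfield imaging; DMSO (0.64% v/v) = baseline. Embryos: 5D wild-type, pronase-dechorionated, one per well from 6 hpf, static exposure, 28C, sealed, dark.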

[4] = Tanguay_ZF_120hpf_OTIC_legacy: (Legacy) Oregon State University Tanguay Lab 120 Hour Post-fertilization zebrafish Assay for Otic Vesicle Malformation (AID 2283639)
Method in brief: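 Otic vesicle malformation is read as a yes/no morphology call at 120 hpf. Exposure is static at 28C with 0.64% (vol/vol) DMSO; embryos that die are excluded from non-mortality endpoints.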

[5] = Tanguay_ZF_120hpf_BRAI_legacy: (Legacy) Oregon State University Tanguay Lab 120 Hour Post-fertilization zebrafish Assay for Brain Malformation (AID 2283641)
Method in brief: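 Read-out: binary brain morphology call at 120 hpf (brightfield), fitted in gain-of-signal direction vs DMSO. Wild-type Tropical 5D embryos, static exposure, 28C, 0.64% DMSO final; 5uM trimethyltin chloride as positive control.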

[6] = Tanguay_ZF_120hpf_NC_legacy: (Legacy) Oregon State University Tanguay Lab 120 Hour Post-fertilization zebrafish Assay for Notochord and Tail Malformation (AID 2283656)
Method in brief: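 Dechorionated 5D zebrafish, 1/well from 6 hpf; static exposure to 120 hpf, 28C, sealed, dark; final DMSO 0.64% v/v. NC scored binary (present/absent); dead embryos not scored. Fit vs DMSO baseline, gain direction.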

[7] = Tanguay_ZF_120hpf_SNOU_legacy: (Legacy) Oregon State University Tanguay Lab 120 Hour Post-fertilization zebrafish Assay for Snout Malformation (AID 2283637)
Method in brief: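 Tropical 5D wild-type zebrafish embryos, dechorionated with pronase at 4 hpf, were exposed singly from 6 hpf to 120 hpf statically at 28C in 0.64% DMSO. Snout malformation was scored present/absent by brightfield microscopy, fitted against DMSO.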

[8] = Tanguay_ZF_120hpf_PFIN_legacy: (Legacy) Oregon State University Tanguay Lab 120 Hour Post-fertilization zebrafish Assay for Pectoral Fin Malformation (AID 2283648);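 also: each larva judged yes or no for fin defect by brightfield with dead larvae skipped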
Method in brief: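 Tropical 5D wild-type embryos, dechorionated with pronase at 4 hpf, were placed singly in wells at 6 hpf and statically exposed until 120 hpf at 28C, sealed and dark, with 0.64% (vol/vol) final DMSO; pectoral fin malformation scored present/absent.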

[9] = Tanguay_ZF_120hpf_CFIN_legacy: (Legacy) Oregon State University Tanguay Lab 120 Hour Post-fertilization zebrafish Assay for Caudal Fin Malformation (AID 2283649)
Method in brief: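 Dechorionated 5D wild-type zebrafish, static exposure 6–120 hpf, 28C, sealed and dark, 0.64% v/v DMSO final. Binary fin-malformation call at 120 hpf, brightfield; gain of signal vs DMSO baseline.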

[10] = Tanguay_ZF_120hpf_PIG_legacy: (Legacy) Oregon State University Tanguay Lab 120 Hour Post-fertilization zebrafish Assay for Pigmentation Malformation (AID 2283650)
Method in brief: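 Tropical 5D wild-type zebrafish embryos, dechorionated with pronase at 4 hpf, were exposed singly from 6 hpf to 120 hpf statically at 28C in sealed, dark plates with 0.64% DMSO; pigmentation scored present/absent by brightfield microscopy, fitted against DMSO.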

[11] = Tanguay_ZF_120hpf_CIRC_legacy: (Legacy) Oregon State University Tanguay Lab 120 Hour Post-fertilization zebrafish Assay for Circulatory Malformation (AID 2283651)
Method in brief: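 Using wild-type Tropical 5D zebrafish, we exposed dechorionated embryos from 6 to 120 hpf in embryo medium with 0.64% DMSO. Circulatory defects were scored as present or absent; 5uM trimethyltin chloride served as positive control.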

[12] = read-out: solute carrier (SLC22A6), SLC22A6 (gene 9356); experiment: LTEA_HepaRG_SLC22A6: Life Technologies and Expression Analysis (LTEA) Assay for solute carrier (SLC22A6) using HepaRG (AID 2283653; active = hit-call score of the fitted dose curve at least 0.9, where 1 is the maximum; inactive = score below 0.9); conditions: mRNA level, 48 h; actives raise or lower the signal
Method in brief: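 HepaRG, human liver line; 48 h chemical exposure; 8-pt half-log series from 100 uM in 0.5% DMSO, duplicate wells. Readout: TaqMan qRT-PCR of SLC22A6 mRNA, housekeeping-normalised; bidirectional curve fit vs DMSO baseline.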

[13] = Tanguay_ZF_120hpf_SWIM_legacy: (Legacy) Oregon State University Tanguay Lab 120 Hour Post-fertilization zebrafish Assay for Swim Bladder Malformation (AID 2283654);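 also: swim bladder malformation in each larva scored yes or no under brightfield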
Method in brief: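 Dechorionated Tropical 5D wild-type embryos, placed singly from 6 hpf, were statically exposed at 28C to 120 hpf with 0.64% DMSO final; swim bladder malformation was scored present/absent by brightfield microscopy, gain of signal relative to DMSO controls.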

[14] = Tanguay_ZF_120hpf_TRUN_legacy: (Legacy) Oregon State University Tanguay Lab 120 Hour Post-fertilization zebrafish Assay for Truncated Body (AID 2283655)
Method in brief: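 Whole-embryo zebrafish screen: dechorionated 5D embryos, static exposure 6–120 hpf, 28C, sealed foil-covered plates, 0.64% DMSO. Binary truncation call; gain of signal versus DMSO baseline.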

[15] = read-out: solute carrier (SLC10A1), SLC10A1 (gene 6554); experiment: LTEA_HepaRG_SLC10A1: Life Technologies and Expression Analysis (LTEA) Assay for solute carrier (SLC10A1) using HepaRG (AID 2283657; active = hit-call score of the fitted dose curve at least 0.9, where 1 is the maximum; inactive = score below 0.9); conditions: mRNA level, 48 h; actives raise or lower the signal
Method in brief: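 Differentiated HepaRG cells were plated 48 h, then exposed in serum-free induction medium for 48 h to 8 concentrations (top 100 uM, half-log steps, 0.5% DMSO). SLC10A1 mRNA was quantified by qRT-PCR normalized to ACTB, GAPDH, POLR2A; bidirectional fit versus DMSO.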

[16] = read-out: matrix metalloproteinase-1 (MMP1), MMP1 (gene 4312); experiment: LTEA_HepaRG_MMP1: Life Technologies and Expression Analysis (LTEA) Assay for matrix metalloproteinase-1 (MMP1) using HepaRG (AID 2283658; active = hit-call score of the fitted dose curve at least 0.9, where 1 is the maximum; inactive = score below 0.9); conditions: mRNA level, 48 h; actives raise or lower the signal
Method in brief: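 MMP1 transcript read by TaqMan qRT-PCR (Fluidigm array) after 48 h chemical exposure of HepaRG cells in serum-free induction medium. Eight-point half-log series, top 100 uM, 0.5% DMSO vehicle. Bidirectional curve fit against DMSO baseline.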

[17] = Tanguay_ZF_120hpf_SOMI_legacy: (Legacy) Oregon State University Tanguay Lab 120 Hour Post-fertilization zebrafish Assay for Somite Malformation (AID 2283647)
Method in brief: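 Binary brightfield scoring of somite defects at 120 hpf in 5D wild-type larvae; one dechorionated embryo per well, static exposure from 6 hpf, 28C, sealed and dark. Final DMSO 0.64%; trimethyltin chloride 5uM positive control.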

[18] = Tanguay_ZF_120hpf_PE_legacy: (Legacy) Oregon State University Tanguay Lab 120 Hour Post-fertilization zebrafish Assay for Pericardial Edema (AID 2283640)
Method in brief: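 Static waterborne exposure, 5D wild-type embryos, 28C, to 120 hpf; final DMSO 0.64% (vol/vol). Binary PE call at 120 hpf by brightfield; fitted upward vs DMSO baseline. 5uM trimethyltin chloride as positive control.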

[19] = test system: Thyroperoxidase (TPO), gene 54314; experiment: CCTE_Simmons_AUR_rTPO: CCTE's Amplex UltraRed Assay for Thyroperoxidase (TPO) Inhibition, Simmons Lab (AID 2283662);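 as to AC50: potency for loss of signal meaning inhibition of peroxidase activity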
Method in brief: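 Rat thyroid microsomes (5 ug protein) were incubated with test compound (8 concentrations, 5 nM–87.5 uM final, 0.5% DMSO), 25 uM Amplex UltraRed and 300 uM H2O2 in 200 mM phosphate buffer for 30 min at 37C in the dark; fluorescence read at 544/590 nm.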

[20] = read-out: kallikrein-3 (KLK3), KLK3 (gene 354); experiment: LTEA_HepaRG_KLK3: Life Technologies and Expression Analysis (LTEA) Assay for kallikrein-3 (KLK3) using HepaRG (AID 2283652; active = hit-call score of the fitted dose curve at least 0.9, where 1 is the maximum; inactive = score below 0.9); conditions: mRNA level, 48 h; actives raise or lower the signal
Method in brief: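 Differentiated human HepaRG cells in serum-free induction medium exposed 48 h in duplicate, eight-point half-log series from 100 uM in 0.5% DMSO. KLK3 mRNA by qRT-PCR, normalised to ACTB, GAPDH, POLR2A; bidirectional fit versus DMSO.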

Measured: AC50

CC(C)CC(C)(O)C#CC(C)(O)CC(C)C (stereo not drawn)
inactive: [1] | [2] | [3] | [4] | [5] | [6]

O=C(O)c1cccc(Oc2ccccc2)c1
inactive: [2] | [7] | [3] | [4] | [5] | [8] | [9] | [10] | [11] | [12] | [13] | [14] | [15] | [16]

CCc1cc(SCc2sc(-c3ccc(C(F)(F)F)cc3)nc2CN2CCN(c3ccc(OC)cc3)CC2)ccc1OCC(=O)O
inactive: [2] | [7] | [3] | [5] | [17] | [9] | [10] | [11] | [13] | [14] | [6]
active: [1] 26 µM

CCOC(=O)c1ccc(C2CCC(NC[C@H](O)COc3ccc(O)c(NS(C)(=O)=O)c3)CC2)cc1 (stereo partly drawn)
inactive: [1] | [7] | [4] | [18] | [5] | [17] | [8] | [9] | [6]
active: [19] 1.12 µM

CC1=CC(=O)CC(C)(C)C1
inactive: [1] | [2] | [7] | [4] | [18] | [5] | [8] | [9] | [10] | [11] | [13] | [14] | [6]

Cc1[nH]cnc1C[C@H]1CCc2c(C)c3ccccc3n2C1=O
inactive: [1] | [2] | [7] | [3] | [18] | [5] | [17] | [8] | [9] | [10] | [11] | [13] | [6]
active: [19] 27.6 µM

Nc1cccc(N)c1
inactive: [1] | [7] | [3] | [4] | [18] | [17] | [8] | [10] | [13] | [14]
active: [19] 5.02 µM

CC(C)c1cccc(C(C)C)c1N1C(=O)c2ccc(O)cc2C1=O
active: [15] 78.7 µM
inactive: [1] | [7] | [3] | [4] | [18] | [5] | [8] | [9] | [11] | [20] | [12] | [13] | [16]

CC(O)CN(CCN(CC(C)O)CC(C)O)CC(C)O (stereo not drawn)
inactive: [1] | [2] | [7] | [4] | [5] | [17] | [8] | [9] | [10] | [11] | [13] | [14]

CC(C)=CCCC(C)CCO (stereo not drawn)
inactive: [1] | [2] | [7] | [4] | [18] | [5] | [17] | [8] | [9] | [10] | [11] | [13] | [14] | [6] | [19]

Cc1c(-c2cccnc2)c2ccccc2n1CCCCC(=O)O
inactive: [1] | [2] | [3] | [4] | [5] | [17] | [9] | [10] | [11] | [13] | [14]

CCOCCO
inactive: [1] | [7] | [18] | [5] | [9] | [10] | [11] | [13] | [14] | [6]

COCCOCCOCCOC
inactive: [2] | [7] | [3] | [5] | [8] | [9] | [10] | [13] | [14] | [6]

O=C(O)CCN(C1(C(=O)NO)CCCC1)S(=O)(=O)c1ccc(Oc2ccc(F)cc2)cc1
inactive: [2] | [7] | [3] | [5] | [17] | [8] | [9] | [11] | [13] | [6]
active: [19] 27.7 µM

CC(C)=CCC/C(C)=C\CO
active: [19] 8.64 µM
inactive: [2] | [3] | [4] | [5] | [8] | [9] | [10] | [11] | [14] | [6]

Cc1ccc(O)cc1
inactive: [1] | [7] | [3] | [4] | [18] | [5] | [8] | [10] | [11] | [14] | [6]

CCOCCOCCOCCO
inactive: [2] | [7] | [4] | [18] | [5] | [17] | [9] | [10] | [13] | [14] | [6]

CCCCCCc1ccc(O)cc1O
active: [19] 0.00854 µM
inactive: [2] | [7] | [3] | [4] | [5] | [8] | [10] | [11] | [13] | [14] | [6]

O=C1CCC(N2C(=O)c3ccccc3C2=O)C(=O)N1 (stereo not drawn)
inactive: [1] | [7] | [4] | [8] | [9] | [10] | [11] | [13] | [14] | [6]

CCCCCCCCO
inactive: [2] | [7] | [3] | [5] | [17] | [8] | [9] | [10] | [13] | [14]
